# Values of other authors in PubChem BioAssay AID977608.
# Among all 4,300 compounds or so, about 4,300 (100%) were called active. No cut-off is given here; in the data, nearly all actives have IC50 up to about 1400 µM. So high a share suggests a set chosen from earlier hits. The list shows a part of the results. Positions of bridges follow the written chain, without caps; N, C: chain ends. Bridge positions count the residues as written; N and C are the ends. Non-standard residues stand in square brackets, D forms with d. Square brackets hold non-standard residues; d marks the D form. Residues, ends and D or L forms follow the SMILES beside them. Peptide text beside a SMILES is read from it. *: point of attachment. Phe(3,5-F2) = N[C@@H](Cc1cc(F)cc(F)c1)C(=O)O; Orn(CH(NH2)2) = NC(N)NCCC[C@H](N)C(=O)O; Pip(4S-Me) = C[C@H]1CCN[C@H](C(=O)O)C1; X1 = CC[C@H](C)C/C=C/C(=O)*
# Experiment: protein-ligand inhibition affinities from structures – PDB-derived complexes (AID 977608)
molecule,measurement,setting,value
CC[C@H](C)[C@@H]1NC(=O)[C@H](CC(=O)O)NC(=O)[C@@H](NC(=O)[C@H](CCC(=O)O)NC(=O)[C@H](CC(N)=O)NC(=O)CNC(=O)CN)CSSC[C@@H](C(=O)N[C@@H](Cc2ccccc2)C(=O)N[C@@H](CCC(=O)O)C(=O)N[C@@H](CCCNC(N)N)C(=O)N[C@@H](CC(C)C)C(=O)O)NC(=O)[C@H](CCC(=O)O)NC(=O)[C@H](Cc2c[nH]c3ccccc23)NC(=O)[C@H](CCC(=O)O)NC(=O)[C@H](Cc2c[nH]c3ccccc23)NC(=O)[C@H](CCSC)NC(=O)[C@H](CCCNC(N)N)NC(=O)[C@H](C)NC1=O (H-GGNECDIA[Orn(CH(NH2)2)]MWEWECFE[Orn(CH(NH2)2)]L-OH; disulfide 5-15),IC50,"literature IC50, protein: Vascular endothelial growth factor(VEGF), PDB entry 1kat",1 µM (active)
CSCC[C@H](NC(=O)[C@@H]1CSSC[C@H](NC(=O)[C@H](CC(N)=O)NC(=O)[C@@H](N)CCCNC(N)N)C(=O)N[C@@H](Cc2ccccc2)C(=O)N[C@@H](CCC(=O)O)C(=O)N[C@@H](CO)C(=O)N[C@@H](C(C)C)C(=O)N[C@@H](C)C(=O)N[C@@H](C)C(=O)N[C@@H](CC(C)C)C(=O)N[C@@H](CCCNC(N)N)C(=O)N[C@@H](CCCNC(N)N)C(=O)N1)C(=O)N[C@@H](Cc1ccc(O)cc1)C(=O)NCC(=O)O (H-[Orn(CH(NH2)2)]NCFESVAAL[Orn(CH(NH2)2)][Orn(CH(NH2)2)]CMYG-OH; disulfide 3-13),IC50,"literature IC50, protein: Insulin-like growth factor IB(IGF-I), PDB entry 1pmx",7.2 µM (active)
CC[C@@H]1C(=O)N(C)c2cnc(-n3ccnc3-c3ccccc3)nc2N1C1CC=CC1,IC50,"literature IC50, protein: Serine/threonine-protein kinase PLK2 (C83S, V87T, A119S, A216S, C259A, C291S, L335T mutation), PDB entry 4i6f",0.005 µM (active)
CC[C@@H]1C(=O)N(C)c2cnc(-n3ccnc3-c3cscn3)nc2N1C1CCCC1,IC50,"literature IC50, protein: Serine/threonine-protein kinase PLK2 (C83S, V87T, A119S, A216S, C259A, C291S, L335T mutation), PDB entry 4i6h",0.005 µM (active)
"CC[C@H](C)C/C=C/C(=O)N[C@@H](Cc1cc(F)cc(F)c1)C(=O)N[C@@H]1C(=O)N2CCC[C@H]2C(=O)N2CC[C@H](C)C[C@H]2C(=O)N[C@@H](C)C(=O)N2CCC[C@H]2C(=O)O[C@@H]1C (X1-[Phe(3,5-F2)]TP[Pip(4S-Me)]AP; ester 2-C)",IC50,"literature IC50, protein: ATP-dependent Clp protease proteolytic subunit 1 ClpP1, PDB entry 4u0g",5.1 µM (active)
Oc1ccc(-n2ccnc2)cc1,IC50,"literature IC50, protein: Polymerase PA, PDB entry 4m5r",1000 µM (active)
c1cc2nc(N[C@H]3CCCNC3)c3cc[nH]c3n2n1,IC50,"literature IC50, protein: MAP kinase-activated protein kinase 2, PDB entry 3wi6",4.7 µM (active)
O=C(O)c1ccc2occc2c1,IC50,"literature IC50, protein: Dengue virus 3 non-structural protein 5, PDB entry 4ctj",3120 µM (active)
N[C@@H](CCNC(=O)N1CCn2c(ccc2C(F)(F)F)C1)Cc1cc(F)c(F)cc1F,IC50,"literature IC50, protein: Dipeptidyl peptidase 4, DPP4, PDB entry 4j3j",0.031 µM (active)
COc1ccc(Cl)cc1NCC(=O)NC1CCC(n2c(=O)[nH]c3ccccc32)CC1 (stereo not given),IC50,"literature IC50, protein: Tankyrase-1, PDB entry 4k4e",0.024 µM (active)
COc1nc2c(cc1-c1c(C)noc1C)ncc1[nH]c(=O)n(-c3ccccc3OC(F)(F)F)c12,IC50,"literature IC50, protein: BROMODOMAIN-CONTAINING PROTEIN 4, PDB entry 4bw4",0.63 µM (active)
C/C(=N\O)c1ccc(O)cc1O,IC50,"literature IC50, protein: SERINE/THREONINE-PROTEIN KINASE CHK2, PDB entry 4bdb",85.6 µM (active)
COc1ccc(C[C@H](NC(=O)[C@H](C)NC(=O)CN2CCOCC2)C(=O)N[C@@H](CC2CCCCC2)[C@@H](O)[C@H](C)CO)cc1,IC50,"literature IC50, protein: yCP, PDB entry 4qlq",0.0066 µM (active)
COc1ccc(C[C@H](NC(=O)[C@@H](C)NC(=O)CN2CCOCC2)C(=O)N[C@@H](CC2CCCCC2)[C@@H](O)[C@H](C)CO)cc1,IC50,"literature IC50, protein: yCP, PDB entry 4qls",0.036 µM (active)
O=C(COc1ccccc1[P+](O)(O)O)NC1CCCCC1,IC50,"literature IC50, protein: 14-3-3 protein sigma, PDB entry 4dht",15 µM (active)
O=C(COc1ccccc1[P+](O)(O)O)NC1CCCC1,IC50,"literature IC50, protein: 14-3-3 protein sigma, PDB entry 4dhn",128 µM (active)
O=C(CS)NCCCCCC(=O)Nc1ccccc1,IC50,"literature IC50, protein: Schistosoma mansoni histone deacetylase 8, HDAC8, PDB entry 4cqf",50 µM (active)
C[C@@H](O)[C@H](NC(=O)Cc1cc(Cl)cc(Cl)c1)C(=O)NCC(=O)NCC=N,IC50,"literature IC50, protein: Protease AVP8, PDB entry 4piq",0.08 µM (active)
CC(=O)Nc1cccc(C2=CC(C)N(O)c3ccccc32)c1 (stereo not given),IC50,"literature IC50, protein: Bromodomain-containing protein 4, PDB entry 4meo",250 µM (active)
N=C1C(NS(=O)(=O)c2ccccc2)C(=O)NC(=O)N1Cc1ccccc1 (stereo not given),IC50,"literature IC50, protein: Glucose-1-phosphate thymidylyltransferase (RmlA), PDB entry 3zlk",1.32 µM (active)
same,IC50,"literature IC50, protein: Glucose-1-phosphate thymidylyltransferase (RmlA), PDB entry 4ASP",1.32 µM (active)
C/C(=C\Cc1c(O)c(Cl)c(C)c(C=O)c1O)CC/C=C(\C)[C@H](C)O,IC50,"literature IC50, protein: Alternative oxidase, mitochondrial, PDB entry 3vva",0.00048 µM (active)
CCc1nc(N)nc(N)c1-c1ccc(NCc2cc(F)cc(F)c2)cc1,IC50,"literature IC50, protein: human Renin, PDB entry 2g24",4 µM (active)
N#Cc1csc(NC(=O)CN2C(=O)CCc3ccccc32)c1-c1ncn[nH]1,IC50,"literature IC50, protein: Mitogen-activated protein kinase 10, PDB entry 3rtp",0.007 µM (active)
H-HVAVENAL-OH,IC50,"literature IC50, protein: HLA class I histocompatibility antigen, B-39 alpha chain, PDB entry 4o2f",0.387 µM (active)
CC(C)C[C@H](NC(=O)[C@H](C)NC(=O)[C@H](CC(N)=O)NC(=O)[C@H](CCC(=O)O)NC(=O)[C@@H](NC(=O)[C@H](C)NC(=O)[C@@H](NC(=O)[C@H](Cc1cnc[nH]1)NC(=O)[C@@H](N)CO)C(C)C)C(C)C)C(=O)O,IC50,"literature IC50, protein: HLA class I histocompatibility antigen, B-39 alpha chain, PDB entry 4o2e",0.01 µM (active)
O=C(CC[C@H](NC(=O)c1ccc(C#Cc2ccccc2)cc1)C(=O)NO)NCCCO,IC50,"literature IC50, protein: UDP-3-O-[3-hydroxymyristoyl] N-acetylglucosamine deacetylase, PDB entry 4j3d",0.0053 µM (active)
CCCCn1c(-c2c(C)ccc3[nH]ncc23)c[n+]2c3c(=O)[nH]c(=O)n(C)c3[nH]c12,IC50,"literature IC50, protein: EPH receptor A3, PDB entry 4gk4",0.014 µM (active)
H-AAAAAAA-OH,IC50,"literature IC50, protein: Insulin-degrading enzyme(IDE), PDB entry 2jbu",400 µM (active)
COc1ccc2c(c1)C1=NN(C(=O)CO)[C@H](c3ccc(OC(F)(F)F)c(F)c3)[C@@H]1CC2,IC50,"literature IC50, protein: Receptor-interacting serine/threonine-protein kinase 1 (C34A, C127A, C233A, C240A mutation), PDB entry 4iti",0.44 µM (active)
O=C(O)/C(S)=C/c1c(Cl)ccc(Cl)c1Cl,IC50,"literature IC50, protein: Beta-lactamase 2 BcII MBL, PDB entry 4tyt",0.02 µM (active)
CC(C)C[C@H](C[P+](O)(O)[C@@H](N)CCc1ccccc1)C(=O)N[C@@H](Cc1c[nH]c2ccccc12)C(N)=O,IC50,"literature IC50, protein: Endoplasmic reticulum aminopeptidase 2, PDB entry 4jbs",0.011 µM (active)
O=C1NCc2ccc(Cl)cc21,IC50,"literature IC50, protein: Chymase, PDB entry 4k5z",1000 µM (active)
O=C(c1ccc(O)cc1)N1CCOCC1,IC50,"literature IC50, protein: Heat shock protein HSP 90-alpha, PDB entry 4egh",550 µM (active)
N=Cc1ncc(C(=O)NCc2ccccc2)cn1,IC50,"literature IC50, protein: Protease AVP2, PDB entry 4pid",24 µM (active)
Nc1nonc1C(=O)c1ccccc1,IC50,"literature IC50, protein: Adenylate cyclase type 10 hsolAC, PDB entry 4oyi",19 µM (active)
Nc1nonc1C(=O)c1cccc(OCc2nc3ccccc3[nH]2)c1,IC50,"literature IC50, protein: Adenylate cyclase type 10 hsolAC, PDB entry 4oya",0.36 µM (active)
CCOC(=O)COc1cccc(C(=O)c2nonc2N)c1,IC50,"literature IC50, protein: Adenylate cyclase type 10 hsolAC, PDB entry 4oyb",1.6 µM (active)
COc1cccc(C(=O)c2nonc2N)c1,IC50,"literature IC50, protein: Adenylate cyclase type 10 hsolAC, PDB entry 4oym",11 µM (active)
CCCCCCCCCCCCCCCn1cc[n+](CC(O)([P+](O)(O)O)[P+](O)(O)O)c1,IC50,"literature IC50, protein: Squalene synthase, HsSQS, PDB entry 3wci",0.27 µM (active)
CCCCCCCCCCCCCCCn1cc[n+](CC([P+](O)(O)O)[P+](O)(O)O)c1,IC50,"literature IC50, protein: Squalene synthase, HsSQS, PDB entry 3wcl",0.26 µM (active)
same,IC50,"literature IC50, protein: Squalene synthase, TcSQS, PDB entry 3wcg",0.14 µM (active)
CCCCn1cc[n+](CC(O)([P+](O)(O)O)[P+](O)(O)O)c1,IC50,"literature IC50, protein: Farnesyl pyrophosphate synthase, PDB entry 4ga3",0.03 µM (active)
COc1cnc2[nH]cc(Cc3ccc(NCc4ccc(C(F)(F)F)cc4)nc3)c2c1,IC50,"literature IC50, protein: Macrophage colony-stimulating factor 1 receptor (C667T, C830S, C907T mutation), PDB entry 4hw7",0.062 µM (active)
FC(F)(F)c1ccc(CNc2ccc(Cc3c[nH]c4ncccc34)cn2)cc1,IC50,"literature IC50, protein: Mast/stem cell growth factor receptor Kit, PDB entry 4hvs",0.016 µM (active)
